Here are results for nine molecules from PubChem BioAssay (NCATS).

Records with an inconclusive call do not appear. Entries that show only a call come without a potency. Active and inactive are the calls of the source. The call rests on the fitted dose curve; in most records, active means well fitted curve in the direction sought with a large enough effect; inconclusive means small, poorly fitted or top-dose-only effect, or another doubt; inactive means no such curve, though single readings can be large; an effect the other way counts as inactive or inconclusive.

Assay [1] addresses Muscarinic acetylcholine receptor M1 (Rattus norvegicus) (UniProt P08482). Kind of assay: qHTS Assay for Antagonists of Acetylcholine Muscarinic M1 Receptor: Kinetic Measurement of Intracellular Calcium Response (AID 943). Further: potency means the concentration at half of the fitted maximal effect; nearly all actives have a fitted effect of over 75% in size. In outline:
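CHO cells expressing rat M1 receptor, Fluo-4 loaded, preincubated 10 min with compound, then stimulated with EC80 carbachol (100 nM final). Kinetic calcium fluorescence over 4 min; response taken as peak over basal signal.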

Assay [2] shares this target. As to the kind of experiment: qHTS Assay for Antagonists of Acetylcholine Muscarinic M1 Receptor: Measurement of IP-One Response (AID 944). Further: potency means the concentration at half of the fitted maximal effect; nearly all actives have a fitted effect of over 75% in size. In outline:
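CHO cells stably expressing rat M1, pretreated 10 min with compound, then stimulated 30 min with carbachol at EC80 (200 nM) in LiCl-containing buffer pH 7.4; IP1 accumulation read by HTRF competition (665/620 nm).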

Assay [3] has as its target Cytochrome P450 2D6 (Homo sapiens) (UniProt P10635). As to the kind of experiment: qHTS Assay for Inhibitors and Substrates of Cytochrome P450 2D6 (AID 891). Further: potency means the concentration at half of the fitted maximal effect; nearly all actives have a fitted effect of over 60% in size. The method, boiled down: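 Human CYP2D6 (5 nM) with 30 uM Luciferin-ME EGE (at Km) in 100 mM KPO4, compound preincubated 10 min, then NADPH regeneration system for 60 min at room temperature. Luciferin read by luminescence; normalized to 1.43 uM quinidine.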

For assay [4], the target named is Cytochrome P450 3A4 (Homo sapiens) (UniProt P08684). As to the kind of experiment: qHTS Assay for Inhibitors and Substrates of Cytochrome P450 3A4 (AID 884). Further: series mostly up to about 57 µM; nearly all actives have a fitted effect of over 50% in size. The method, boiled down: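 20 nM human CYP3A4 with 25 uM Luciferin-PPXE (at KM) in 200 mM KPO4, preincubated 10 min with compound; NADPH regeneration started a 60 min RT reaction. Luciferin detected by luminescence, normalized to 57 uM ketoconazole as full inhibition.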

The nature of assay [5]: Confirmation and Secondary Assay for Modulators of Hemoglobin Beta Chain Splicing at IVS2 705 locus (AID 930).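 Further: HeLa cells stably expressing the EGFP-705 splicing reporter; GFP fluorescence per well restored by corrected splicing of the IVS2-705 intron in EGFP; series mostly up to about 46 µM.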 The method, boiled down:
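Per-well GFP, captured at 1 x 8 µm resolution with 488 nm excitation, served as the read-out for HeLa EGFP-705 cells incubated 2 days with test compound versus DMSO.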

The target of assay [6] is Cytochrome P450 3A4 (Homo sapiens) (UniProt P08684). Kind of assay: qHTS Assay for Activators of Cytochrome P450 3A4 (AID 885). Further: nearly all actives have a fitted effect of over 65% in size. The method, boiled down:
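Human CYP3A4 (20 nM) with Luciferin-PPXE at 25 uM (its KM) in 200 mM KPO4; 10 min compound preincubation, then NADPH regeneration and 60 min reaction at RT. Luciferin read by luminescence; normalized to 57 uM ketoconazole full inhibition.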

Sequence of Cytochrome P450 3A4 (Homo sapiens) (P08684 whole entry, looked up): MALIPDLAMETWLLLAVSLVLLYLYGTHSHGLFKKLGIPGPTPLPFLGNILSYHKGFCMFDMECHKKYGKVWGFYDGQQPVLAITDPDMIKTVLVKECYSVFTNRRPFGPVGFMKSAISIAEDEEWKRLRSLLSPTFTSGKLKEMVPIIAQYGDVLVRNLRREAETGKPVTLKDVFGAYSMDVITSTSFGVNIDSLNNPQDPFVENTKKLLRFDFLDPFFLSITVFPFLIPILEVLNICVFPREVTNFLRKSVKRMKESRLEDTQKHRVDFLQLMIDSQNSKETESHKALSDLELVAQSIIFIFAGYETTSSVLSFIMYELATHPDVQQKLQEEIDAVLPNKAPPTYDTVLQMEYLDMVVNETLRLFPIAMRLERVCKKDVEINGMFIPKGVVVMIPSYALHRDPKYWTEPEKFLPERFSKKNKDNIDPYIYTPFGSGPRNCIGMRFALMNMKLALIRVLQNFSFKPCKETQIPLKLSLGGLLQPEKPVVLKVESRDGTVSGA
Sequence of Muscarinic acetylcholine receptor M1 (Rattus norvegicus) (P08482 whole entry, looked up): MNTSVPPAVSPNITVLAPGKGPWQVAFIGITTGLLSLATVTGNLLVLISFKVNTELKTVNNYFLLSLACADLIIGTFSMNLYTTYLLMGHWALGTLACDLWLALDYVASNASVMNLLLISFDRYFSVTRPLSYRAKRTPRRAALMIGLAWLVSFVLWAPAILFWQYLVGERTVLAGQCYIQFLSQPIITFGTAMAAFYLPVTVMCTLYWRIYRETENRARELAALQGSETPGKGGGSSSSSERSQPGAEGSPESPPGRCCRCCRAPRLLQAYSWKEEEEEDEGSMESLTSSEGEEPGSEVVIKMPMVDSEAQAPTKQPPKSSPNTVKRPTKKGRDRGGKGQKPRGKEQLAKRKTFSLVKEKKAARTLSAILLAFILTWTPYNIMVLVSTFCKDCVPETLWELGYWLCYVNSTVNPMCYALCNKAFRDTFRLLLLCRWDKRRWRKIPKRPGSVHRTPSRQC
Sequence of Cytochrome P450 2D6 (Homo sapiens) (P10635 whole entry, looked up): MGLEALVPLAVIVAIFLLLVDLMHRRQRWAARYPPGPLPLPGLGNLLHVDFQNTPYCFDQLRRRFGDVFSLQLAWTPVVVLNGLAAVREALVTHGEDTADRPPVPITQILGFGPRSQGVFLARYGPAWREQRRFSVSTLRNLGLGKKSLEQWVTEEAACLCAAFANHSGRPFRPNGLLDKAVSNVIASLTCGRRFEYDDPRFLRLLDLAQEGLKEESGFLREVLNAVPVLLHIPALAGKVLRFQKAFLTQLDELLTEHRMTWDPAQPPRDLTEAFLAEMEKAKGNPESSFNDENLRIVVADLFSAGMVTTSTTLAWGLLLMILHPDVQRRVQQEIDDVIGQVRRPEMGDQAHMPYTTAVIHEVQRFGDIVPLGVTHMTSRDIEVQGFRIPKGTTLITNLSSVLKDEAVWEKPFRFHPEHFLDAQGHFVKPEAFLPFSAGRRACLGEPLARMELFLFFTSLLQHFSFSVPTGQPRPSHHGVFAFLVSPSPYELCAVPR

Turning to `Cc1cc(C(C)(C)C)cc(C)c1CC1=NCCN1`, the Potency in assay [1] is 5.62 µM (active); in assay [2], 10 µM (active).

With `O=C1NCN(c2ccccc2)C12CCN(CCCOc1ccc(F)cc1)CC2`, the Potency in assay [3] was 0.158 µM (active).

Take `O=C(NC(=O)c1c(F)cccc1F)Nc1cc(Cl)c(OC(F)(F)C(F)C(F)(F)F)cc1Cl` (stereo not given): the Potency entry in assay [4] is “inactive”. The outcome in assay [5] was inactive.

As for `Clc1ccc(CSC(Cn2ccnc2)c2ccc(Cl)cc2Cl)cc1` (stereo not given), the Potency entry in assay [6] is “inactive”. In addition, the molecule was classed as inactive in assay [5].

For the molecule `Oc1ccc(Cl)cc1Cc1cc(Cl)ccc1O`, the Potency entry in assay [6] is “inactive”.

For `CCCCCCCCCCCCCCCC[n+]1ccccc1`, the Potency entry in assay [4] was “inactive”. The result in assay [5] was inactive.

On to `Clc1ccc(CO/N=C(\Cn2ccnc2)c2ccc(Cl)cc2Cl)c(Cl)c1`, for which the Potency result in assay [6] was “inactive”. The molecule was classed as inactive in assay [5].

Consider `CN(C)CC/C=C1\c2ccccc2Sc2ccc(Cl)cc21`, for which, in assay [3], the Potency was 2.51 µM (active).

Turning to `CCNc1nc(Cl)nc(NCC)n1`, the Potency entry in assay [4] was “inactive”. Besides, the molecule was classed as inactive in assay [5].
